# Reference: PubChem BioAssay (NCI)
# Compounds without any hit were thinned out: in the full panel of roughly 83,000, 20% have a hit.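 Treatment: one concentration, 48 hours, 96-well format. Scoring: percent growth, with anything below 10 considered active.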 Unmarked numbers belong to inactive results. Activity calls are given as the source filed them.
# System: MDA-MB-435 melanoma
# Test: NCI-60 one-dose screen, 48 h (100 = growth as untreated, 0 = no growth, -100 = all killed)
# Details: 10 µM unless noted
# Description: Growth inhibition of the MDA-MB-435 human Melanoma tumor cell line is measured as a screen for anti-cancer activity. Cells are grown in 96 well plates and exposed to the test compound for 48 hours. Compounds are tested at a single concentration, which is 10^-5 M for most compounds. The reported endpoint is percent growth (GI% or GIPRCNT), where numbers from 0 - 100% represent growth inhibition, and numbers from -100% - 0 represent cell death. For example, a value of 40 represents 60% growth inhibition. A value of 0 means no net growth occurred over the course of the experiment. A value of -40 indicates 40% of cells at the beginning of the experiment died by the end of the experiment. A value of -100 means all cells are dead at the end of the experiment.
# NCI-60 Human Tumor Cell Lines Screen was performed using the standard one-dose NCI protocol, which is described in more detail at https://dtp.cancer.gov/discovery_development/nci-60/default.htm.
# Compounds with GIPRCNT values below 10 were considered active. Activity score was based on GIPRCNT using the following formula: […]
# Score is 0 for GIPRCNT values of 100 or above, 50 for GIPRCNT values of 0, and 100 for GIPRCNT values of -100.
row,SMILES,growth
1,CN(CCOc1ccc(C#N)cc1)CCOc1ccc(C#N)cc1,86.3%
2,O=C(Nc1cccc([N+](=O)[O-])c1)c1cc2ccccc2cc1O,-1.29% (active)
3,Fc1ccc(-c2nn(-c3ccccc3)cc2-c2nc3ccccc3o2)cc1,27.8%
4,Oc1ccc(CN2CCC(N3CCCCC3)CC2)c2cccnc12,18.7%
5,COc1cc(-c2nc3cc(Cl)c(Cl)cc3[nH]2)ccc1OCC(=O)N=Nc1c(O)[nH]c2ccc([N+](=O)[O-])cc12,81.9%
6,O=C(CSc1nc2sc3c(c2c(=O)n1-c1ccccc1)CCCCC3)N/N=C/c1ccc(F)cc1,70%
7,COc1cc(NC(C)CCCNC(C)C)c2ncccc2c1OC (stereo not given),108%
8,COc1cccc(CNc2ncnc3c2ncn3C2OC(CO)C(O)C2O)c1O (stereo not given),5.51% (active)
9,Cn1c(O)c(C=NCCN=Cc2c(O)n(C)c(=O)n(C)c2=O)c(=O)n(C)c1=O,93.7%
10,CCOC(=O)C#Cc1c(C(=O)OCC)nnn1[C@@H]1O[C@H](CO)[C@H]2OC3(CCCCC3)O[C@H]21,79.7%
11,O=C1/C(=C/c2ccccc2Br)COc2ccc(O)c(O)c21,2.78% (active)
12,Nc1ncnc2c1N=C(c1ccc3c(c1)OCO3)CC(c1cccc(Nc3ccnc4cc(Cl)ccc34)c1)N2 (stereo not given),51.6%
13,CC1(c2ccccc2O)NN=C(/N=C/c2cccc([N+](=O)[O-])c2)N1C(Cc1c[nH]c2ccccc12)C(=O)O (stereo not given),106%
14,COc1ccc2nc(NC(=O)CSc3nnc4n3S(=O)(=O)c3ccccc3N4C)sc2c1,113%
15,N#CC1=C(N)Oc2c(sc3c(F)cccc23)C1c1ccc(F)cc1 (stereo not given),-51.7% (active)
16,Cc1cnc(C(=O)NNc2nc3sc4c(c3c(=O)n2C)C(C)CCC4)cn1 (stereo not given),7.05% (active)
17,COc1cc(CNC(=O)/C=C/C=C/c2ccc3c(c2)OCO3)ccc1OCc1cn(-c2ccc(C)c(C)c2)nn1,76.9%
18,COc1cc(-c2cc(-c3ccc(N(C)C)cc3)nc(N3CCC(O)CC3)c2C#N)cc(OC)c1OC,-18.5% (active)
19,N#C/C(=C\c1ccc(Br)cc1)n1nnc2ccc(F)cc21,-34.1% (active)
20,O=C(Nc1ncc(Cc2ccc(Cl)c(C(F)(F)F)c2)s1)c1ccc2nnsc2c1,22.6%

row,SMILES,growth
1,C#CCOc1cccc(Nc2ncnc3c(NC(=O)C=C)cccc23)c1,2.2% (active)
2,CCc1nc2c(=O)[nH]cnc2o1,110%
3,COC(C(=O)[C@@H](O)[C@@H](C)O)[C@@H]1Cc2cc3cc(O[C@H]4C[C@@H](O[C@H]5C[C@@H](O)[C@H](O)C(C)O5)[C@H](O)C(C)O4)cc(O)c3c(O)c2C(=O)[C@H]1O[C@H]1C[C@@H](O[C@H]2C[C@@H](O[C@H]3C[C@@H](OC)[C@H](O)C(C)O3)[C@@H](O)C(C)O2)[C@H](O)C(C)O1 (stereo not given in full),44.8%
4,COC(=O)c1c2c(c(C)[n+]([O-])c1C)C(=O)C=C(NCc1ccc(Br)cc1)C2=O,-92.8% (active)
5,COc1ccc(NC(=O)c2sc3nc(C)c(C(=O)/C=C/c4cccc(OC)c4)cc3c2N)cc1,13.6%
6,COc1cc(CNS(=O)(=O)c2ccc(C)cc2)ccc1OCc1cn(-c2ccc(F)cc2)nn1,94.4%
7,CCN(CC)c1ccc(/C=C/C(=O)c2ccc(Nc3nc(Nc4ccccc4)nc(Nc4ccccc4)n3)cc2)cc1,51.4%
8,COc1ccc(C(=S)N2CCN(c3ccccc3Cl)CC2)cc1OC,91.7%
9,COc1cnc2c(c1)C(=O)c1c-2n(CCCNCCO)c(=O)c2ccncc12,5.96% (active)
10,O=C1c2cccc3cccc(c23)C(=O)N1N1C(=O)c2cccc3c(N4CCOCC4)ccc(c23)C1=O,102%
11,CC(=O)Cc1nsc(NC(=O)c2cc(-c3cc(Cl)cc(Cl)c3)oc2C)n1,101%
12,CN1C(=O)/C(=C/c2cn(-c3ccccc3)nc2-c2ccccc2)SC1=S,99.5%
13,COCCn1c(-c2csc(-c3cn(C)c4ccc(OC)cc34)n2)cc2cccnc21,74.5%
14,N#Cc1c(NC(=O)c2ccccc2)sc2c1CCC(=O)C2,2.87% (active)
15,Cc1cc2c(O)c(-c3cccc(Cl)c3)c3sc(=O)oc3c2cc1C,28.9%
16,N#C/C(=C\c1ccc(-c2ccc(Cl)cc2)o1)C(=O)Nc1ncc(Cc2ccc(Cl)cc2)s1,21.2%
17,Cc1ccc(Sc2oc(-c3ccc(C)cc3)nc2[P+](c2ccccc2)(c2ccccc2)c2ccccc2)cc1,-30.3% (active)
18,Cn1c(-c2ccc(Br)cc2)c(O)c(=O)c2c(F)cccc21,67.8%
19,N=C(N)c1ccc(-c2ccc(-c3ccc(F)cc3)o2)o1,-76.9% (active)
20,CN1CCN(Cc2ccc(NC(=O)c3cncc(C#Cc4cnc(N)c5ccccc45)c3)cc2C(F)(F)F)CC1,-88.7% (active)
